Data on seven molecules can be found in PubChem BioAssay (NCI).

The structures appear in SMILES notation. This is part of a sample that, as a whole, favours compounds with a hit. Of some 83,000 tested, about 20% had one in any assay.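 How to read the values: 0–100, growth inhibition (40 = 60% inhibited); 0, no net growth; -100 to 0, cell death (-40 = 40% of starting cells died; -100 = all dead).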 A number with no mark means an inactive call. Calls of active or inactive are those of the source. How the source made its calls: active means growth percent below 10; inactive means the rest.

Among the test systems are DU-145 prostate; K-562 leukemia; MALME-3M melanoma; MDA-MB-231 breast; RXF 393 renal; SF-268 CNS; SF-295 CNS; SF-539 CNS; UACC-257 melanoma; M14 melanoma; HCT-15 colon; HT29 colon; SNB-75 CNS; SNB-19 CNS; U251 CNS; PC-3 prostate; SK-MEL-5 melanoma; UACC-62 melanoma; LOX IMVI melanoma; SK-MEL-28 melanoma.
Common to all, as to experiment: NCI-60 one-dose screen, 48 h (100 = growth as untreated, 0 = no growth, -100 = all killed)
What all share (settings): 10 µM unless noted

Take `CCOC(=O)[C@@H]1CSC(CC)=C(C(=O)O)N1`: the growth in the assay on DU-145 prostate was 118%; in the assay with K-562 leukemia, 8.66% (active); in the assay with MALME-3M melanoma it was 104%; in the assay on MDA-MB-231 breast, 105%; in the assay with RXF 393 renal it was 109%; with SF-268 CNS it was 116%. The growth with SF-295 CNS was 111%; in the assay with SF-539 CNS, 93.4%; in the assay on UACC-257 melanoma it was 89.1%; in the assay on M14 melanoma, 98.6%; in the assay with HCT-15 colon, 104%; in the assay on HT29 colon, 111%. The growth was 115% in the assay on SNB-75 CNS; 100% with SNB-19 CNS; 94.6% in the assay on U251 CNS; -9.62% (active) in the assay with PC-3 prostate; 103% in the assay with SK-MEL-5 melanoma; 94.4% in the assay with UACC-62 melanoma. Besides, the figures for the growth with LOX IMVI melanoma and in the assay on SK-MEL-28 melanoma were 104% and 101%, respectively.
In the case of `Cc1ccc(C(=O)c2ccc(CC(=O)N/N=C/c3ccccc3O)n2C)cc1`, the growth with DU-145 prostate is 89.6%; with K-562 leukemia, 84.2%; with MALME-3M melanoma, 91.4%; in the assay with MDA-MB-231 breast, 82.6%; in the assay with RXF 393 renal it was 89.6%; with SF-268 CNS, 70.9%. For the same molecule, the growth is 97.7% in the assay on SF-295 CNS; 89.1% in the assay with SF-539 CNS; 95.3% with UACC-257 melanoma; 82.9% in the assay with M14 melanoma; 43.5% in the assay with HCT-15 colon; 101% with HT29 colon. For the same molecule, the growth with SNB-75 CNS is 59.6%; in the assay with SNB-19 CNS it was 79.3%; with U251 CNS, 76.2%; with PC-3 prostate, 86.8%; in the assay with SK-MEL-5 melanoma it was 87.4%; in the assay with UACC-62 melanoma, 87.2%. For the same molecule, the growth is 58% in the assay with LOX IMVI melanoma and 84.3% in the assay on SK-MEL-28 melanoma.
With `COc1ccc(/C=C(\C#N)n2nnc3cc(F)c(F)cc32)cc1`, the growth is 47.6% in the assay with DU-145 prostate; 8.72% (active) in the assay with K-562 leukemia; 45.6% in the assay with MALME-3M melanoma; 64.9% in the assay with MDA-MB-231 breast; 85.8% with RXF 393 renal; 68.6% in the assay with SF-268 CNS. Also, the growth in the assay on SF-295 CNS is 72.3%; in the assay with SF-539 CNS it was 44.5%; in the assay with UACC-257 melanoma, 81.9%; with M14 melanoma, 6.43% (active); in the assay on HCT-15 colon, 29.9%; with HT29 colon it was 6.99% (active). Besides, the growth with SNB-75 CNS was 70.9%; in the assay on SNB-19 CNS, 59.1%; in the assay with U251 CNS, 72.4%; in the assay with PC-3 prostate, 41.2%; in the assay on SK-MEL-5 melanoma, 52.2%; in the assay on UACC-62 melanoma, 29.6%. The figures for the growth in the assay on LOX IMVI melanoma and in the assay on SK-MEL-28 melanoma were 47.1% and 58.1%, respectively.
In the case of `COc1ccc(C(=O)c2cc3c(N)c(C(=O)Nc4ccc(C)cc4)sc3nc2C)cc1`, the growth in the assay on DU-145 prostate was 17.3%; with K-562 leukemia it was 13.6%; in the assay on MALME-3M melanoma it was 36.1%; in the assay with MDA-MB-231 breast it was 22%; with RXF 393 renal it was -20.4% (active); in the assay on SF-268 CNS, 39.4%. For the same molecule, the growth in the assay with SF-295 CNS is 10% (active); in the assay on SF-539 CNS, -16% (active); in the assay on UACC-257 melanoma it was 58.1%; with M14 melanoma it was 17.3%; in the assay with HCT-15 colon, 11.5%; in the assay on HT29 colon, 9.18% (active). Also, the growth was -2.41% (active) in the assay on SNB-75 CNS; 28.9% in the assay with SNB-19 CNS; 19.2% with U251 CNS; 25.1% with PC-3 prostate; 6.93% (active) in the assay on SK-MEL-5 melanoma; 30.6% in the assay with UACC-62 melanoma. Moreover, the growth is 39.2% in the assay with LOX IMVI melanoma and 54% in the assay with SK-MEL-28 melanoma.
In the case of `C=C(C)[C@@H]1CC[C@]2(CO)CC[C@]3(C)[C@H](CC[C@@H]4[C@@]5(C)CC[C@H](NCO)C(C)(C)[C@@H]5CC[C@]43C)[C@@H]12`, the growth is -69.2% (active) in the assay on DU-145 prostate; 0.949% (active) with K-562 leukemia; -81.2% (active) in the assay on MALME-3M melanoma; -86.2% (active) in the assay on MDA-MB-231 breast; -79.3% (active) in the assay with RXF 393 renal; 59.1% in the assay with SF-268 CNS. The growth with SF-295 CNS was 57.4%; in the assay on SF-539 CNS, -95.6% (active); in the assay on UACC-257 melanoma, -51.6% (active); in the assay with M14 melanoma, -62.2% (active); in the assay on HCT-15 colon it was -80.7% (active); in the assay with HT29 colon it was -39.4% (active). In addition, the growth was -94.7% (active) in the assay on SNB-75 CNS; 42.3% in the assay on SNB-19 CNS; -68.6% (active) with U251 CNS; -3.03% (active) with PC-3 prostate; -90.1% (active) in the assay on SK-MEL-5 melanoma; 83.6% with UACC-62 melanoma. Besides, the growth was -99.8% (active) in the assay with LOX IMVI melanoma and -86.3% (active) in the assay with SK-MEL-28 melanoma.
Consider `O=C1C(Cl)=C(NCCCCCCNC2=C(Cl)C(=O)c3ccccc3C2=O)C(=O)c2ccccc21`, for which the growth in the assay with DU-145 prostate is 104%; with K-562 leukemia, 69.7%; in the assay with MALME-3M melanoma, 88.8%; with MDA-MB-231 breast, 78.2%; in the assay on RXF 393 renal, 123%; in the assay with SF-268 CNS, 98.2%. The growth in the assay on SF-295 CNS is 114%; with SF-539 CNS it was 115%; in the assay with UACC-257 melanoma, 75%; with M14 melanoma, 87.9%; in the assay with HCT-15 colon it was 63.3%; in the assay with HT29 colon, 98.7%. Moreover, the growth is 117% with SNB-75 CNS; 96.3% with SNB-19 CNS; 89.9% in the assay with U251 CNS; 82.2% with PC-3 prostate; 53.2% in the assay with SK-MEL-5 melanoma; 83.5% in the assay with UACC-62 melanoma. Besides, the growth in the assay on LOX IMVI melanoma is 36.3%; in the assay on SK-MEL-28 melanoma, 111%.
For `CCCCn1c(=O)[nH]c(N)c([C@@H]2c3c([nH]c(=O)n(CCCC)c3=O)Oc3ccc4ccccc4c32)c1=O`, the growth with DU-145 prostate was 47.5%; in the assay with K-562 leukemia, 76.3%; in the assay with MALME-3M melanoma, 38.5%; with MDA-MB-231 breast, 55.4%; in the assay on RXF 393 renal, 99.6%; in the assay with SF-268 CNS, 8.16% (active). The growth was 89.1% in the assay with SF-295 CNS; 95.8% with SF-539 CNS; 93% in the assay on UACC-257 melanoma; 31.1% in the assay on M14 melanoma; 6.62% (active) with HCT-15 colon; -44.2% (active) with HT29 colon. For the same molecule, the growth in the assay on SNB-75 CNS is 87.1%; in the assay with SNB-19 CNS, 64.2%; in the assay with U251 CNS it was -20.7% (active); with PC-3 prostate, 24.4%; with SK-MEL-5 melanoma it was 67%; with UACC-62 melanoma, 80.1%. In addition, the growth was -76.2% (active) with LOX IMVI melanoma and 44% with SK-MEL-28 melanoma.
